# According to PubChem BioAssay AID720650 (Broad Institute, 2013):
# Active and inactive are the calls of the source. No rule for the calls is given here.
# Experiment: Biochemical counterscreen for C difficile toxins, absence of UDPG, inhibitor dose response (AID 720650)
# Settings: series mostly up to 19.5 µM; activity change, negative = inhibition: at the top concentration
Compound,"activity change, negative = inhibition",AC50
COC(=O)C[C@H]1CC[C@@H]2[C@@H](COc3ccc(NC(=O)c4cccc(OC)c4)cc3C(=O)N2C)O1,-6.96% (inactive),
CCN(CC)C(=O)C1CCN(S(=O)(=O)c2c(C)noc2/C=C/c2cccc(C)c2)CC1,9.5% (inactive),
O=C(NN=Cc1cc(Br)c(O)c(Br)c1)c1ccccc1NS(=O)(=O)c1cccs1,2.76% (inactive),
O=C(Nc1ccccc1F)N(Cc1ccc(F)cc1)Cc1nc2ccccc2c(=O)[nH]1,-7.11% (inactive),
CCCN1CCN(C(=O)C2CCN(S(=O)(=O)c3c(C)noc3/C=C/c3ccc(C)cc3)CC2)CC1,-11.9% (inactive),
O=C(/C=C/c1ccccc1)Nc1cccnc1Cl,,> 39 µM (inactive)
c1ccc2[nH]c(-c3ccc4c(c3)OCO4)nc2c1,-21.3% (inactive),
Cc1ccc(C2=NS(=O)(=O)N(C)C(C(=O)NCc3cccs3)=C2)cc1,-9.62% (inactive),
O=C(NNc1nc2c(F)cccc2s1)C1COc2ccccc2O1 (centres undefined),,0.34 µM (active)
CCOc1ccc(NC(=O)c2ccc(CC)s2)c([N+](=O)[O-])c1,-8.67% (inactive),
CC(C)(C)N1C(=O)c2ccc(C(=O)Nc3ccc(O)cc3)cc2C1=O,,8.25 µM (active)
Cc1ccc(C(=O)Nc2ccc(O)cc2C(=O)O)cc1C,,> 39 µM (inactive)
CCOC(=O)c1ccc(N=c2sc(C(=O)OC)cc(=O)n2CCCN2CCOCC2)cc1,-1.44% (inactive),
Cc1cccc(OCCC(=O)NCC(=O)Nc2cccc(C)c2C)c1,,16.4 µM (active)
C/C(=N\NC(=O)CSc1nc2ccccc2c(=O)n1-c1ccccc1C)c1cccs1,-1.74% (inactive),
C=CCn1c(C)cc(C(=O)COC(=O)CCc2cc(OC)c(OC)c(OC)c2)c1C,-24.1% (inactive),
O=C(C[C@H]1CC[C@H]2[C@@H](COC[C@@H](O)CN2Cc2ccccc2)O1)NCCc1ccccc1,-12.5% (inactive),
CCOC(=O)N1CCN(C(=S)NC(=O)c2ccc(F)c(F)c2)CC1,-9% (inactive),
CCCCn1c(-c2ccccc2C)nc2cc3[nH]c(=O)c(C(C)C)nc3cc21,-15.5% (inactive),
CCOC(=O)c1nnn(-c2nonc2N)c1-c1ccccc1Cl,-7.96% (inactive),

Compound,"activity change, negative = inhibition",AC50
COc1cc(/C(C)=N/NC(=O)CSc2nnc(C)s2)ccc1O,3.12% (inactive),
CC(=O)Nc1cc(-c2ccc(F)cc2)[nH]n1,,2.6 µM (active)
Nc1ccc(OCCCc2c(N)nc(N)nc2N)cc1,,20.1 µM (active)
Cc1cccc(NC(=O)c2ccc(N3CCOCC3)c([N+](=O)[O-])c2)n1,-21.8% (inactive),
COc1cc(N=Nc2c(C)n(C)n(-c3ccccc3)c2=O)ccc1N,-7.35% (inactive),
CC(=O)Nc1cnc(-c2ccccc2O)cn1,,15.3 µM (active)
Nc1c(Cl)ncnc1NCCc1ccc(O)cc1,,18.6 µM (active)
Nc1ccc2c(c1)Nc1ccccc1CC2,,9.36 µM (active)
COc1ccc(C2=NS(=O)(=O)N(C)C(C(=O)N3CCOCC3)=C2)cc1,6.56% (inactive),
Cc1ccc(CN2C(=O)CN=C(c3ccccc3)c3ccccc32)cc1,-8.71% (inactive),
O=[N+]([O-])c1c(Nc2ccccc2O)ccc2nonc12,,> 39 µM (inactive)
CN(C(=O)Cn1c(=O)oc2cc(S(=O)(=O)N3CCCC3)ccc21)C1CCCCC1,-7.83% (inactive),
C=C1CCN(Cc2ccccc2)S(=O)(=O)c2ccccc21,-1.24% (inactive),
COc1cc(C(=O)Nc2scc(-c3ccccc3)c2C(=O)O)cc(OC)c1OC,,13.9 µM (active)
Cc1ccn(CCC(=O)NC2CC(C)(C)Cc3c2cnn3-c2ccccc2C)n1 (centres undefined),7.13% (inactive),
COc1ccccc1CNC(=O)CNC(=O)N1CC(=O)Nc2ccccc21,-6.27% (inactive),
O=C(NC(=S)NCc1ccccc1)c1cccnc1,-0.968% (inactive),
OCC[C@H]1C[C@H](O)[C@@H](O)[C@@]2(Cc3ccccc3CO2)O1,-8% (inactive),
Nc1nc(Cl)cc(NCCc2ccc(O)cc2)n1,,21.8 µM (active)
